A selection: hits, their analogues and other compounds. The true share with any hit is near 10%.
12-hLO inh = qHTS Assay for Inhibitors of 12-hLO (12-human lipoxygenase); Polyunsaturated fatty acid lipoxygenase ALOX12 (Homo sapiens), P18054; purified 12-hLO, xylenol orange hydroperoxide absorbance; Potency, µM (highest dose often 57.1 µM), for inactives: at the highest dose activity change, negative = inhibition, usual class: inhibitors; actives 0.12% (n = 150,000); AID 1452, 2008; active = well fitted inhibition curve with a large enough effect; inconclusive = small, poorly fitted or top-dose-only effect; also: potency is read from the fitted curve at half-maximal effect; nearly all actives have a fitted effect of over 55% in size
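Purified human 12hLO (150 nM), preincubated 15 min with compound, then 40 uM arachidonic acid for 30 min, room temperature, Hepes pH 7.0 with 0.01% Triton X-100. Hydroperoxide detected by ferrous iron/xylenol orange; 573/405 nm absorbance ratio gives reaction progress.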
ALDH1A1 block = qHTS Assay for Inhibitors of Aldehyde Dehydrogenase 1 (ALDH1A1); actives 7.3% (n = 220,000); AID 1030, 2008; Potency, µM (series often up to 75.3 µM), inactives show at the highest dose activity, negative = inhibition, hits mostly inhibitors; Purified ALDH1A1, NADH fluorescence, propionaldehyde substrate; Aldehyde dehydrogenase 1A1 (Homo sapiens), P00352;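 also: potency is read from the fitted curve at half-maximal effect; plate controls were no enzyme wells and a reference inhibitor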
Lamin A splicing = qHTS Assay for Modulators of Lamin A Splicing; HeLa LMNA splicing GFP/RFP minigene ratio, 48 h; Potency, µM (titrated, usually from 46.1 µM), without a hit: top-dose ratio change, negative = inhibition, usual class: inhibitors; actives 0.01% (n = 200,000); active = well fitted inhibition curve with a large enough effect in the signal ratio, with a control signal flat, not every such curve was filed as active; inconclusive = small, poorly fitted or top-dose-only effect, or effect the other way, or a change in a side signal; the % refers to the signal ratio; also: potency is read from the fitted curve at half-maximal effect
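Read-out is the ratio of GFP to DsRed2 object intensity, acquired by 488 nm laser-scanning cytometry on HeLa lamin A-EGFP minigene reporter cells. Compound incubation 48 hrs at 37 °C in Opti-MEM with 2% FBS; DMSO 0.5% final.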
PNC assembly inh = High Content Assay for Compounds that inhibit the Assembly of the Perinucleolar Compartment | PC3M PTB-GFP, PNC prevalence imaging, 16 h; hits give low values | activity change (PNC), negative = inhibition, % at 10 µM | actives 3.1% (n = 140,000);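 active = readout at or below -70, meaning at least 70% loss of cells showing the perinucleolar compartment, a nuclear body marking cancer cells; inconclusive = readout between -30 and a set limit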;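 also: plate controls were DMSO wells for no effect and camptothecin positive control wells for full effect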
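PC3M cells stably expressing PTB-GFP, 750–1000 cells/well, treated 16 h at 37 °C with compound (23 nl of library stock), in duplicate. After paraformaldehyde fixation and Hoechst stain, imaged at 20x; PNC prevalence scored by image analysis.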
HPGD block = qHTS Assay for Inhibitors of HPGD (15-Hydroxyprostaglandin Dehydrogenase); 15-hydroxyprostaglandin dehydrogenase [NAD(+)] (Homo sapiens), P15428; purified HPGD, NADH fluorescence kinetic, PGE2 substrate; Potency, µM, inactives show top-dose activity change, negative = inhibition, hits mostly inhibitors; actives 4.3% (n = 150,000); also: potency is read from the fitted curve at half-maximal effect
Target sequence (P15428 whole entry, looked up): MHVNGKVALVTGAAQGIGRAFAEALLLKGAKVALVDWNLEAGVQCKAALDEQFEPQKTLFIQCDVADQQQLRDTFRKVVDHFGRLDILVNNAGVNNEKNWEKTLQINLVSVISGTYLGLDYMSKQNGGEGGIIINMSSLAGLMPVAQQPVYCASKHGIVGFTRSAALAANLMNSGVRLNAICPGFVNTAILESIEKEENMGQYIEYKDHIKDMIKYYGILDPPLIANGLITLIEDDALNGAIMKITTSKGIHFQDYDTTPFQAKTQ
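NADH formation kinetics: reaction with 30 uM PGE2 and 1 mM NAD+ (final), 20 nM enzyme, Tris-HCl pH 8 with Tween 20, after 15 min compound preincubation at room temperature. Fluorescence change, last versus first of five reads.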
* = called active by the depositor; ? = inconclusive; / = no result shown; [ ] = another dose, or the depositor's remark. Unless noted, calls follow the shape of the dose curve; as a rule, active = well fitted inhibition curve with a large enough effect (not every such curve was filed as active); inconclusive = small, poorly fitted or top-dose-only effect, or another doubt; inactive = no such curve, though single readings can be large or run the other way. Unless noted, % is scaled to controls: 0 for no effect and ±100 for the full control effect.

SMILES | 12-hLO inh | ALDH1A1 block | Lamin A splicing | PNC assembly inh | HPGD block
Nc1n[nH]c(=S)n1-c1ccc(Cl)cc1 | / | 1.6µM* | / | / | /
O=[N+]([O-])c1cc(Cl)c(Cl)c(Cl)c1Cl | -1% | 4% | / | / | -2%
CC(C)COC(=O)NCCOC(=O)Nc1cccc(Cl)c1 | 2% | 4% | ? | ? | -10%
CCCC(=O)Nc1ccc2nc(SCc3ccc(C)cc3)sc2c1 | / | / | 21%[46 µM] | / | /
CCc1ccc(C2C(C#N)=C(N)SC(N)=C2C#N)cc1 | ? | 11µM* | 14% | ? | 35µM*
COc1ccc(-c2nc(CSCC(=O)N3CCN(C(=O)c4ccco4)CC3)c(C)o2)cc1OC | -3% | 20µM* | -2% | ? | -16%
Cc1nc(N2CCCC2)c2c(C(=O)Nc3cccc(C)c3C)c(C)oc2n1 | / | / | 4%[46 µM] | / | /
Cc1ccc(NS(=O)(=O)c2ccc(C(=O)N3CCCN(C)CC3)cc2)cc1 | -6% | 0% | 9% | -100* | 2%
Cn1cccc1-c1cc2n(n1)CCC(=O)N2CC(=O)Nc1ccc(F)cc1Cl | / | / | 22%[46 µM] | / | /
CC(C)=NOC[C@@H](O)COCc1ccco1 | / | -5%[13.5 µM] | / | / | /
CC(=O)N1CCN(C(=O)CC2OC(=O)c3ccccc32)CC1 (centres undefined) | -5% | 5µM* | ? | 7 | ?
CSc1ccc(OC2CCCCC2NS(=O)(=O)c2ccc(Cl)cc2)cc1 (centres undefined) | -7% | 0.45µM* | ? | 3 | -13%
Cn1c(N)c(C(=O)COC(=O)c2cncc(Br)c2)c(=O)n(C)c1=O | / | 11µM* | -9%[9.22 µM] | / | /
O=C(c1cccc(Cl)c1)N1CCN(c2ncnc3c2cnn3-c2ccccc2)CC1 | / | 7.9µM* | 4%[46 µM] | / | /
COc1cccc(-n2c(COc3ccc(C)cc3)nnc2SCC(=O)O)c1 | 4% | -14% | 3% | 51 | 25µM*
CCn1c2ccccc2c2nnc(SCC(=O)OCN3C(=O)c4ccccc4C3=O)nc21 | -3% | 2% | -1% | ? | /
CCCc1cc(=O)[nH]c(SCC(=O)Nc2ccc(C)cc2)n1 | / | 12% | 43%[46 µM] | / | /
CC1CC(C)CN(c2cc(N(C)CCO)c([N+](=O)[O-])c3nonc23)C1 (centres undefined) | / | 11µM* | -30%[46 µM] | / | /
O=C(Nc1ccc(Cl)cc1)NC1CCCC1Cc1ccco1 (centres undefined) | -23% | 13µM* | ? | 7 | -18%
CN(c1ccccc1C(=O)NCc1ccco1)S(C)(=O)=O | 0% | 3% | -4% | ? | -6%
C=CC(=O)OCCCC | 1% | 5% | / | / | ?
CCOC(=O)C(C)Oc1cccc2c(=O)n(CC(=O)N3CCCc4ccccc43)ccc12 (centres undefined) | 0% | 20µM* | -9% | 6 | ?
CCCCc1nc2c(c3c1C[C@H](C)OC3)CN(C(=O)N[C@H](C(=O)OC)C(C)C)CC2 | 3%[11.4 µM] | -2%[13.5 µM] | 1%[9.22 µM] | / | -1%
CC1CCN(C(=O)N2c3ccccc3Sc3ccccc32)CC1 | -6% | 6% | -20% | -17 | -7%
Cc1cccc(CS(=O)(=O)CC2Nc3ccc(C(=O)NCc4ccccc4Cl)cc3NC2=O)c1 (centres undefined) | / | / | -4%[46 µM] | / | /
CCOc1ccc(S(=O)(=O)Nc2ccccn2)c2ccccc12 | -4% | ? | -4% | 89 | ?
NNC(=O)c1ccc(COc2cccc3ccccc23)cc1 | 6% | 7.9µM* | -14% | -25 | -15%
COC(=O)c1ccccc1NC=C1C(=O)OC2(CCCCC2)OC1=O | -2% | ? | 0% | ? | -16%
COC(=O)c1c(C)oc2c1cc(NS(=O)(=O)c1cccs1)c1ccccc12 | -6% | 7.9µM* | 3% | 21 | -2%

Assay outcomes: PubChem, National Center for Advancing Translational Sciences (NCATS)
